# Measurements from PubChem BioAssay.
# Unmarked numbers belong to inactive results. For some assays here: Entries with a potency or affinity are not part of this list. The source made the active and inactive calls. Unless noted, no rule for the calls is given here.
# Experiments:
# [1] = antimalarial activity against Dd2 strain (AID 2302;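 active = growth inhibition above 50% at the single 2 µM test dose, taken to imply half-maximal potency below 2 µM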;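 also: 0% = DMSO untreated growth and 100% = chloroquine plus artemisinin killed control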); settings: P. falciparum Dd2 in RBCs, LDH growth readout, 72 h; at 2 µM; hits give high values
# [2] = HepG2 cytotoxicity, primary screen, cytotoxicity control for P. falciparum antimalarial project, cell-based, ATP luminescence (AID 2303;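 active = inhibition above 50%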;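 also: 0% = DMSO wells and 100% = digitonin-killed cells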); settings: HepG2 viability, 24-48 h, at 10 µM, hits give high values
# [3] = target: L-lactate dehydrogenase (Plasmodium falciparum (isolate CDC / Honduras)) (UniProt Q27743); assay: PfLDH activity inhibition – cell lysate, 3D7 strain, counter-screen for P. falciparum growth inhibition project (AID 2304);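 also: 0% = vehicle and 100% = reference inhibitor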; settings: P. falciparum 3D7 crude extract, LDH APAD/NBT absorbance; at 2 µM; hits give high values
# Chain of L-lactate dehydrogenase (Plasmodium falciparum (isolate CDC / Honduras)) (Q27743 whole entry, looked up): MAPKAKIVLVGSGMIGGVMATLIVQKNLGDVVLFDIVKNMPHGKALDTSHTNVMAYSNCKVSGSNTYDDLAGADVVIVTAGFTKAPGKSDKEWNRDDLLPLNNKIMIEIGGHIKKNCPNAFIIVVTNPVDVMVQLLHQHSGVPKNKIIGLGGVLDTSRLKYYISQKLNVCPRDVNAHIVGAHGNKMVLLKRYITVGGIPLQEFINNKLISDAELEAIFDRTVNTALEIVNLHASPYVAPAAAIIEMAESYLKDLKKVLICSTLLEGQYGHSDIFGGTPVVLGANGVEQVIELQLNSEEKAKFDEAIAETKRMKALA
# [4] = inhibition of 3D7 malaria parasite growth – strain 3D7 (AID 2306);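 also: 0% = DMSO wells and 100% = chloroquine plus artemisinin control wells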; settings: P. falciparum 3D7 erythrocytic growth, LDH absorbance, 72 h; at 2 µM; hits give high values
# [5] = target: Calcium-dependent protein kinase 1 (Plasmodium falciparum (isolate 3D7)) (UniProt P62344); assay: PfCDPK1 kinase inhibitors, biochemical, TCAMS library (AID 1159585; cut-off not given, nearly all actives have IC50 up to about 0.98 µM;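 also: inhibitors leave more ATP so luminescence rises with inhibition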); settings: recombinant PfCDPK1, Kinase-Glo ATP depletion luminescence
# Chain of Calcium-dependent protein kinase 1 (Plasmodium falciparum (isolate 3D7)) (P62344 whole entry, looked up): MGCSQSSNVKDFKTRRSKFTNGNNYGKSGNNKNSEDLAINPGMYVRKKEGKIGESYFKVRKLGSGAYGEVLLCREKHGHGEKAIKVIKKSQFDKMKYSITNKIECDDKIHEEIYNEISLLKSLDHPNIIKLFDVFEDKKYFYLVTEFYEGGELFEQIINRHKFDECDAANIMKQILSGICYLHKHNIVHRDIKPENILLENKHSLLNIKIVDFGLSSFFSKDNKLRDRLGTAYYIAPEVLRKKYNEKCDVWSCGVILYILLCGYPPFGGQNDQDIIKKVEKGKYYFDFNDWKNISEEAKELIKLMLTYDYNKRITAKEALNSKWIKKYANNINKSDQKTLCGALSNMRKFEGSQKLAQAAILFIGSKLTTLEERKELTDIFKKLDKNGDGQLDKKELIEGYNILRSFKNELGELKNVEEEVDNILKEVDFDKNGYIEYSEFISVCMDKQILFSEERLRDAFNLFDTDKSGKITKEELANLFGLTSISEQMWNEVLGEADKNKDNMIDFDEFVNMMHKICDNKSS
# [6] = target: Plasmodium falciparum protein kinase 6 (PK6, PF3D7_1337100) (UniProt Q8IDW1); assay: PfPK6 kinase inhibitors, biochemical, TCAMS library (AID 1159586); settings: recombinant PfPK6, Kinase-Glo ATP depletion luminescence
# Chain of Plasmodium falciparum protein kinase 6 (PK6, PF3D7_1337100) (Q8IDW1 1-305): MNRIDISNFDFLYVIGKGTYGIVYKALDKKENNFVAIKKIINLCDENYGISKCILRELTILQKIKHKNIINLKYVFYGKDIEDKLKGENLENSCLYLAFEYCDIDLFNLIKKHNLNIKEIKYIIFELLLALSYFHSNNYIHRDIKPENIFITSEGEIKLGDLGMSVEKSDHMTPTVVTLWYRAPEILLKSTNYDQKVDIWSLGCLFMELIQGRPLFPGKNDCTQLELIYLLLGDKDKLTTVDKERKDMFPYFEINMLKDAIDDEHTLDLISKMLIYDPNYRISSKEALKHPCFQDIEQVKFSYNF
# [7] = target: Protein kinase 7 (PK7), Plasmodium falciparum 3D7 (PF3D7_0213400) (UniProt Q7YTF7); assay: inhibition of Plasmodium PK7 catalytic activity – biochemical, TCAMS antimalarial set, Kinase-Glo luminescence (AID 1159587); settings: recombinant PfPK7, Kinase-Glo ATP depletion luminescence
# Chain of Protein kinase 7 (PK7), Plasmodium falciparum 3D7 (PF3D7_0213400) (Q7YTF7 1-343): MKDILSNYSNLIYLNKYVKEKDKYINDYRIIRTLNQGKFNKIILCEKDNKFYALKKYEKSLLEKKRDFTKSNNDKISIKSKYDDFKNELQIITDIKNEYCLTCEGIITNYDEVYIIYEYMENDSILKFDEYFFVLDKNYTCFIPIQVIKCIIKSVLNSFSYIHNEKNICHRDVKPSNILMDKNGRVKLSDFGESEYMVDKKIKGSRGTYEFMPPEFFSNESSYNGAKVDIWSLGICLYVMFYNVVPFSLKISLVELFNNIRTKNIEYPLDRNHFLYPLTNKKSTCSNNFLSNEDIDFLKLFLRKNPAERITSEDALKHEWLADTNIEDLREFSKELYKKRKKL
# [8] = target: Calcium-dependent protein kinase 4 (Plasmodium falciparum (isolate 3D7)) (UniProt Q8IBS5); assay: PfCDPK4 kinase inhibitors, biochemical, TCAMS library (AID 1159588; cut-off not given, nearly all actives have IC50 up to about 0.91 µM); settings: recombinant PfCDPK4, Kinase-Glo ATP depletion luminescence
# Chain of Calcium-dependent protein kinase 4 (Plasmodium falciparum (isolate 3D7)) (Q8IBS5 whole entry, looked up): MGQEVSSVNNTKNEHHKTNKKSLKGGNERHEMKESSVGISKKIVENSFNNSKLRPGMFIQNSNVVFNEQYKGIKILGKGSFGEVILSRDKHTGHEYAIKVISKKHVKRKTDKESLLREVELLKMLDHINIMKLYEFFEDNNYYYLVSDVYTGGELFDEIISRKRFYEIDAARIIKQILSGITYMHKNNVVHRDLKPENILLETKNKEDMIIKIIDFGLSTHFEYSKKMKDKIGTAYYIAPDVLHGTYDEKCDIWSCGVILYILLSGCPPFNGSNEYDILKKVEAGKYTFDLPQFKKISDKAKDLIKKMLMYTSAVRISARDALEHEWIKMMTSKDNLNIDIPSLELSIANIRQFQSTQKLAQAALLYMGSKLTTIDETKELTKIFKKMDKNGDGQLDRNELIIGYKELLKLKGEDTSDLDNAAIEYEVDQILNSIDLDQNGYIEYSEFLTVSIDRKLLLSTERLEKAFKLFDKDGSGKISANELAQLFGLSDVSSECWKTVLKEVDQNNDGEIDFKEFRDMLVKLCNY
SMILES,growth inhibition [1],inhibition [2],inhibition [3] [%],growth inhibition [4],outcome [5],outcome [6],outcome [7],outcome [8]
COc1ccc(NC(=O)/C=C/c2ccc(Cl)c(C(F)(F)F)c2)cc1OCCN(C(C)C)C(C)C,28%,18%,-1,95% (active),inactive,inactive,inactive,inactive
CCc1c[nH]c2c(N3CCCC3=O)cc(C(=O)N[C@@H](Cc3ccccc3)[C@H](O)CNC(C)(C)c3cccc(OC)c3)cc12,98% (active),0%,2,93% (active),inactive,inactive,inactive,inactive
CN(C)Cc1ccc(-c2cccc(NC(=O)c3cccc(Cl)c3)c2)cc1,12%,18%,-6,96% (active),inactive,inactive,inactive,inactive
Cc1ccc(O)cc1Nc1ccnc2ccc(-c3cccc(CN(C)C)c3)cc12,99% (active),-3%,1,101% (active),inactive,inactive,inactive,inactive
Cc1cc(Cl)c(S(=O)(=O)NC2CCCC2)cc1OCC(=O)NC1CCCCC1,91% (active),19%,-6,97% (active),inactive,inactive,inactive,inactive
O=[N+]([O-])c1ccc(Oc2ccccc2CNCC2CCN(CC3CCCCC3)CC2)cc1,28%,40%,-2,89% (active),inactive,inactive,inactive,inactive
Cc1cc2ccccc2n1CC(=O)N1CC(C(=O)N2CCCCC2)Oc2ccccc21 (stereo not given),77% (active),-1%,2,99% (active),inactive,inactive,inactive,inactive
COc1cc2nc(NCCc3ccccc3)nc(N(C)Cc3ccccc3)c2cc1OC,58% (active),31%,-6,96% (active),inactive,inactive,inactive,inactive
Cc1ccc(NC(=O)c2cn(-c3ccccc3)nc2-c2ccc(F)cc2)cc1[N+](=O)[O-],38%,6%,8,92% (active),inactive,inactive,inactive,inactive
O=C(NCCCCN1CCC(c2ccc3c(c2OCC2COCO2)CCCC3)CC1)c1ccc(-c2ccc(C(F)(F)F)cc2)cc1 (stereo not given),45%,91% (active),-2,99% (active),inactive,inactive,inactive,inactive
Cc1cc(NC(=O)NCCN2CCC(NC(=O)c3cccc(Br)c3)C2)c2ccccc2n1 (stereo not given),60% (active),-2%,-1,100% (active),inactive,inactive,inactive,inactive
COCCC[C@H]1C(=O)O[C@H]2CCC[C@@H]21,85% (active),-9%,-4,93% (active),inactive,inactive,inactive,inactive
OC(CNc1cccc(Cl)c1)Cn1c2ccc(Cl)cc2c2cc(Cl)ccc21 (stereo not given),33%,8%,6,95% (active),inactive,inactive,inactive,inactive
Cc1cc(NCCc2ccccc2)nc(/N=C(\N)Nc2cccc([N+](=O)[O-])c2)n1,101% (active),21%,-2,102% (active),inactive,inactive,inactive,inactive
c1ccc2cc3c(NCCN4CCOCC4)ccnc3cc2c1,98% (active),-1%,-1,99% (active),inactive,inactive,inactive,inactive
O=C(Nc1ccc(-c2oc(C(=O)NCCc3cccc(Cl)c3)cc2-c2ccncc2)cc1)Nc1cccc(Cl)c1,84% (active),13%,-1,99% (active),inactive,inactive,inactive,inactive
FC(F)(F)c1ccc2nc(-c3ccc(-c4ccc(CN5CCN(c6ccncc6)CC5)cc4)cc3)[nH]c2c1,99% (active),91% (active),6,101% (active),inactive,inactive,inactive,inactive
CS(=O)(=O)c1ccc(CCNCc2ccc(-c3ccc(CN(C(=O)c4ccco4)C4CCN(Cc5ccccc5)CC4)cc3)nc2)cc1,38%,13%,-1,85% (active),inactive,inactive,inactive,inactive
CC(=O)Nc1nc(C(=O)Nc2cccc(-c3cccc(-c4nc5c(C)cccc5[nH]4)c3)c2)cs1,94% (active),28%,-2,101% (active),inactive,inactive,inactive,inactive
CCCc1cc(N2CCC(c3ccccc3)(N3CCCCC3)CC2)nc(Nc2ccc(OC)cc2)n1,28%,13%,1,81% (active),inactive,inactive,inactive,inactive

SMILES,growth inhibition [1],inhibition [2],inhibition [3] [%],growth inhibition [4],outcome [5],outcome [6],outcome [7],outcome [8]
Clc1ccc(OCc2ccccc2)c(-c2nc(-c3nc4ccc(Cl)cc4[nH]3)cs2)c1,60% (active),-9%,-3,99% (active),inactive,inactive,inactive,inactive
Cc1ccnc(NC(=O)c2cc(-c3cccc([N+](=O)[O-])c3)nc3onc(C)c23)c1,44%,5%,-1,91% (active),inactive,inactive,inactive,inactive
O=C(/C=C/c1ccc(Cl)cc1)NCCCCCN1CCCC(C(=O)Nc2ccc(Cl)cc2)C1 (stereo not given),6%,24%,8,94% (active),inactive,inactive,inactive,inactive
CN1CCN(Cc2ccc(-c3ccc4c(Nc5ccc(F)cc5Cl)ccnc4c3)o2)CC1,100% (active),8%,-3,100% (active),inactive,inactive,inactive,inactive
COc1ccc2nccc(NN=Cc3cccc(C)n3)c2c1,99% (active),16%,3,100% (active),inactive,inactive,inactive,inactive
O=C(Nc1ccc([N+](=O)[O-])cc1)Nc1nc2ccc(Cl)cc2s1,33%,63% (active),2,92% (active),inactive,inactive,inactive,inactive
COc1ccc2c(c1)nc(CN=C(N)N)n2Cc1ccc(Cl)cc1,99% (active),12%,4,102% (active),inactive,inactive,inactive,inactive
CCN(CC)CCN(Cc1ccc(-c2ccc(C(F)(F)F)cc2)cc1)C(=O)Cn1cc(Cc2cnn(C)c2)c(=O)nc1/C=C/c1ccc(F)cc1,91% (active),6%,3,96% (active),inactive,inactive,inactive,inactive
Cc1ccc(Oc2cnn(C)c(=O)c2Nc2cccc(C(=O)NCCc3ccccn3)c2)c(C)c1,94% (active),0%,-4,94% (active),inactive,inactive,inactive,inactive
COc1cc(C(=O)N2[C@@H](c3nccs3)[C@@H](C(=O)N(OC)C(C)c3ccccc3)C[C@@]2(CC(C)C)C(=O)OC(C)(C)C)ccc1C(C)(C)C (stereo not given in full),92% (active),12%,5,92% (active),inactive,inactive,inactive,inactive
Cc1cc(OCCCN=C(N)c2ccc3ccccc3c2)c(C(C)C)cc1Cl,10%,89% (active),2,95% (active),inactive,inactive,inactive,inactive
CN1CCc2cc(CN3C[C@]4(C)C[C@H]3CC(C)(C)C4)c(O)cc2C(c2ccccc2)C1 (stereo not given in full),88% (active),-4%,-3,98% (active),inactive,inactive,inactive,inactive
CC(C)C(C(=O)n1ncc2c3c(N)nc(N)nc3ccc21)C(C)C,8%,67% (active),-8,98% (active),inactive,inactive,inactive,inactive
COc1cc2c(cc1OC)C(C(=O)c1ccccc1)=NCC2,62% (active),19%,0,85% (active),inactive,inactive,inactive,inactive
COc1cc(Nc2nccn3c(-c4ccsc4)cnc23)cc(OC)c1OC,78% (active),26%,3,93% (active),inactive,inactive,inactive,inactive
Cc1nc(-c2nc(NCCc3ccncc3)ncc2-c2ccsc2)sc1C,87% (active),10%,-1,92% (active),inactive,inactive,inactive,inactive
Cc1nc2ccc(NC(=O)Nc3ccnc4ccc(C(F)(F)F)cc34)cc2o1,24%,20%,-7,89% (active),inactive,inactive,inactive,inactive
COc1ccc2nccc([C@@H](O)CN3CCC(NCc4cc5c(Cl)cccc5[nH]4)CC3)c2c1,74% (active),40%,1,101% (active),inactive,inactive,inactive,inactive
Cc1cc(NC2CCCC2)nc(Nc2ccc(F)cc2)n1,74% (active),22%,-3,100% (active),inactive,inactive,inactive,inactive
CN(Cc1cc(C(F)(F)F)cc(C(F)(F)F)c1)C(=O)C(Cc1ccc(F)cc1)C1CCCNC1 (stereo not given),89% (active),10%,4,96% (active),inactive,inactive,inactive,inactive
